VDR inhibitor – blocks the human vitamin D receptor; P11473; VDR-SRC2-3 peptide fluorescence polarization, 2 h; Potency, µM, most hits filed as inhibitors; actives 0.93% (n = 400,000)
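Inhibition of the VDR/SRC2-3 peptide interaction is quantified by fluorescence polarization. Compounds (23 nl, pintool) incubate with the reagents for 2 hours at ambient room temperature.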
PI5P4Ka inh – PI5P4K alpha (human) kinase inhibition; AID 652105; P48426; actives 1.2% (n = 330,000); max response, %; PI5P4Kalpha enzyme, ADP-Glo luminescence, 60 min; hits give low values; active = max response of -50% or lower; inconclusive = between -30% and -50%; inactive = -30% or higher; note: value at the top dose of about 77 µM
Target sequence (P48426 whole entry, looked up): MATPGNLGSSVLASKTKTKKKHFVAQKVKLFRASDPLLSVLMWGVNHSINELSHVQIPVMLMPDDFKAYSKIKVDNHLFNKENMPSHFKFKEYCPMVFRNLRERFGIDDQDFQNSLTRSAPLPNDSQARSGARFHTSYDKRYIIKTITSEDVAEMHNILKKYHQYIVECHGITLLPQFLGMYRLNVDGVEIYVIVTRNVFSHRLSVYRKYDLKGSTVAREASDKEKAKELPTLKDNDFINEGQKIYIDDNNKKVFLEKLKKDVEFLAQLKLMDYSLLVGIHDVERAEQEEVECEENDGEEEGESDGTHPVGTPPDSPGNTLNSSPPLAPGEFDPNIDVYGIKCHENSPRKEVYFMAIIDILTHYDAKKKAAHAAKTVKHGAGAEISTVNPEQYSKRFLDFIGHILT
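ADP-Glo luminescence end-point after a 60 min room-temperature kinase reaction. PI5P4Kalpha and substrate in HEPES pH 7.4 buffer with EGTA, 0.1% CHAPS and 5% DMSO; ATP at 5 microM final.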
KAT2A inh – blocks human GCN5L2 histone acetyltransferase. GCN5L2 HAT assay, ThioGlo1 CoA-SH fluorescence. Potency, µM (highest dose often 58.9 µM), most hits filed as inhibitors. actives 0.21% (n = 390,000)
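GCN5L2 (20 nM) in 50mM HEPES pH 7.5, 0.1mM EDTA, 0.01% Tween-20 preincubated 15 min with compounds at room temperature. Reaction started with H3(1-25) 75uM, acetyl-CoA 70uM, ThioGlo1 50uM; CoA-thiol fluorescence (Ex340/Em540) read at 0 and 20 min.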
Rango release inh – inhibitors of RanGTP-induced Rango-importin beta complex dissociation; O95149+P62826; actives 0.071% (n = 340,000); AID 540253; Potency, µM (titrated, usually from 46.1 µM); Biochemical FRET Rango-importin beta, RanGTP-induced dissociation; calls by dose curve; note: nearly all actives have a fitted effect of over 45% in size
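Recombinant Rango FRET biosensor (EYFP–snurportin 1 IBB–cerulean CFP10) at 0.1 uM premixed with 0.25 uM importin beta in PBS, 1 mM DTT, 0.02% Tween-20, 0.1% BSA. Compound added 5 min; RanGTP-RCC1 (0.6 uM Ran, 2 mM GTP, 0.2 uM RCC1) then triggers release, read at 45 min.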
Rango complex inh – Rango-importin beta binding inhibition; Q14974; actives 0.031% (n = 340,000); Rango CFP/YFP FRET sensor + importin beta, 45 min; Potency, µM (doses to about 92.2 µM); calls by dose curve; note: nearly all actives have a fitted effect of over 15% in size
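FRET biosensor (snurportin 1 IBB flanked by EYFP and cerulean), 50 nM, with compound 5 min, then 0.125 microM importin beta in PBS, 1 mM DTT, 0.02% Tween-20, 0.1% BSA. CFP/YFP ratio read after 45 min at room temperature; pre-read flags interference.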
PLK1 PBD inh – inhibitors of human PLK1 polo-box domain binding; P53350; Plk1 PBD binding of FITC phosphopeptide, fluorescence polarization; Potency, µM, hits mostly inhibitors; actives 2.8% (n = 360,000); AID 720504; note: series mostly up to about 57 µM; nearly all actives have a fitted effect of over 65% in size
TbPYK inh – confirmation of Trypanosoma brucei pyruvate kinase inhibitors | recombinant TbPYK, Kinase-Glo ATP luminescence | AID 720569 | shares compounds with PLK1 PBD inh | Potency, µM (doses to about 76.9 µM), most hits filed as inhibitors | actives 67% (n = 890); note: nearly all actives have a fitted effect of over 70% in size
TbPYK orthogonal – orthogonal confirmation of Trypanosoma brucei pyruvate kinase inhibitors | actives 62% (n = 890) | recombinant TbPYK, ADP-Glo luminescence, 60 min | AID 720584 | shares compounds with PLK1 PBD inh | Potency, µM (series often up to 76.9 µM), hits mostly inhibitors; note: nearly all actives have a fitted effect of over 75% in size
Numbers stand for hits. Rows were chosen to be rich in hits. Some 3.6% of all compounds tested hit in one or more screens of this group. Unless noted, calls come from the whole dose curve; as a rule, active = well fitted curve in the direction sought with a large enough effect; inconclusive = small, poorly fitted or top-dose-only effect, or another doubt; inactive = no such curve, though single readings can be large; an effect the other way counts as inactive or inconclusive.

Screening CN1C(=O)/C(=C2\SC(=S)N(CCCCCC(=O)O)C2=O)c2ccccc21 returned VDR inhibitor inactive, PI5P4Ka inh inactive, KAT2A inh inactive, Rango release inh inactive, Rango complex inh inactive and PLK1 PBD inh inconclusive.
Screening O=C(Nc1ccc(O)c(-c2nc3ccccc3s2)c1)c1cccs1 returned VDR inhibitor inactive, PI5P4Ka inh inactive, KAT2A inh inactive, Rango release inh inactive, Rango complex inh inactive and PLK1 PBD inh inactive.
Screening CC(C)Oc1ccc(CNC(=O)C(C)n2ccc3cc(S(=O)(=O)N4CCCCCC4)ccc32)cc1 (stereo not drawn) returned VDR inhibitor inactive and KAT2A inh inactive.
For C[C@@H]1CCCCO[C@H](CN(C)Cc2ccc(Cl)c(Cl)c2)[C@@H](C)CN([C@H](C)CO)C(=O)c2cc(N(C)C)ccc2O1 the results were PI5P4Ka inh inactive, PLK1 PBD inh inactive, TbPYK inh 6.31µM and TbPYK orthogonal 6.31µM.
`COC(=O)c1c(-c2ccc(C(C)(C)C)cc2)csc1NC(=O)C1C2CCC(O2)C1C(=O)O` (stereo not drawn) gave VDR inhibitor 44.7µM, PI5P4Ka inh inconclusive, KAT2A inh inconclusive, Rango release inh inactive, Rango complex inh inactive, PLK1 PBD inh 2.67µM, TbPYK inh 4.47µM and TbPYK orthogonal 14.1µM.
`O=C(c1ccccc1)c1ccccc1N1C(=O)C=CC1=O` gave VDR inhibitor 25.1µM, PI5P4Ka inh inconclusive, KAT2A inh inconclusive, Rango release inh inactive, Rango complex inh inactive, PLK1 PBD inh 3.36µM, TbPYK inh 3.98µM and TbPYK orthogonal 3.98µM.
`CC1(C)Cc2c(C#N)c(SCC(=O)c3ccccc3)nc(N3CCOCC3)c2CO1` gave VDR inhibitor inconclusive, PI5P4Ka inh inactive, KAT2A inh inactive, Rango release inh inactive, Rango complex inh inconclusive, PLK1 PBD inh inactive, TbPYK inh 10µM and TbPYK orthogonal 11.2µM.
For CCOc1cc2c(c3c1C(c1ccccc1)N(S(=O)(=O)c1ccc(C)cc1)C3)C(=O)C=CC2=O (stereo not drawn) the results were PI5P4Ka inh -84.7, PLK1 PBD inh inconclusive, TbPYK inh 1.58µM and TbPYK orthogonal 2.82µM.
N#Cc1cc2c(nc1SCC(=O)N1CCCCC1)CCCCC2 was read as VDR inhibitor inconclusive, PI5P4Ka inh inactive, Rango release inh inactive, Rango complex inh inactive, PLK1 PBD inh 26.7µM, TbPYK inh 12.6µM and TbPYK orthogonal 12.6µM.
For COC(=O)c1cc(C)nc2c1c(=O)nc(SCc1ccccc1F)n2C1CC1 the results were VDR inhibitor inactive and KAT2A inh inactive.
For CCCCOc1ccc(NC(=O)CCSc2nccn2C)cc1 the results were VDR inhibitor inactive, PI5P4Ka inh inactive, KAT2A inh inactive, Rango release inh inactive, Rango complex inh inactive, PLK1 PBD inh inactive, TbPYK inh 2µM and TbPYK orthogonal 2.24µM.
Screening Cc1ccc2oc(C(=O)N(C)Cc3ccc(C)o3)c(C)c2c1 returned VDR inhibitor inconclusive, PI5P4Ka inh inactive, KAT2A inh inactive, Rango release inh inactive, Rango complex inh inactive, PLK1 PBD inh inconclusive, TbPYK inh 15.8µM and TbPYK orthogonal 28.2µM.
COc1ccc(NCc2cc3cc4c(cc3n(CC(=O)Nc3ccccc3)c2=O)OCO4)cc1 was read as VDR inhibitor inactive and KAT2A inh inconclusive.
Screening Cc1cc(=O)c2c(o1)C(=O)c1occc1C2=O returned VDR inhibitor inconclusive, PI5P4Ka inh inconclusive, Rango release inh inactive, Rango complex inh inconclusive, PLK1 PBD inh inconclusive, TbPYK inh 2.51µM and TbPYK orthogonal inconclusive.
`CCN(Cc1ccccc1)C(=O)Cn1c(=O)n(-c2ccccc2)c(=O)c2c1c1cc(C)ccc1n2C` gave VDR inhibitor inactive and KAT2A inh inactive.
CC1=C/C(=C(\c2cc(C)c(O)c(Br)c2)c2ccccc2S(=O)(=O)O)C=C(Br)C1=O was read as VDR inhibitor inactive, PI5P4Ka inh -77.4, KAT2A inh inactive, Rango release inh inactive, Rango complex inh inconclusive, PLK1 PBD inh inactive, TbPYK inh 12.6µM and TbPYK orthogonal inactive.
For COc1cc(/C=C2\NC(=S)N(C)C2=O)ccc1OCc1ccccc1F the results were VDR inhibitor inactive, PI5P4Ka inh inactive, KAT2A inh inactive, Rango release inh inactive, Rango complex inh inactive and PLK1 PBD inh inactive.
For Cc1ccccc1NC(=O)N1CCc2cc(S(=O)(=O)N3CCC(C)CC3)ccc21 the results were VDR inhibitor inactive and KAT2A inh inactive.
For C=C(CN(C)C)C(=O)c1cc(C)ccc1C the results were VDR inhibitor 44.7µM, PI5P4Ka inh inactive, Rango release inh inactive, Rango complex inh inactive, PLK1 PBD inh 2.67µM, TbPYK inh 5.62µM and TbPYK orthogonal 15.8µM.
`Cc1cc(C)cc(-n2c(SCC(=O)Nc3ccccc3)nc3c(oc4ccccc43)c2=O)c1` gave VDR inhibitor inactive and KAT2A inh inactive.
COc1ccc(N(C(=O)c2ccc(Cl)cc2)S(=O)(=O)c2ccc(C)cc2)cc1 was read as VDR inhibitor inactive and KAT2A inh inactive.
`O=C1C=C(NCCc2cc(Br)c(O)c(Br)c2)C(=O)c2ncccc21` gave VDR inhibitor 31.6µM, PI5P4Ka inh -73.8, Rango release inh inactive, Rango complex inh inconclusive, PLK1 PBD inh 2.67µM, TbPYK inh 11.2µM and TbPYK orthogonal 15.8µM.
For O=C1ON=C(c2ccc([N+](=O)[O-])cc2)/C1=C/c1ccccc1O the results were VDR inhibitor 79.4µM, PI5P4Ka inh inconclusive, KAT2A inh inconclusive, Rango release inh inactive, Rango complex inh inactive, PLK1 PBD inh 1.68µM, TbPYK inh inconclusive and TbPYK orthogonal inactive.
For O=C(COC(=O)c1cc(-c2cccs2)nc2ccccc12)NCc1ccco1 the results were VDR inhibitor inactive, PI5P4Ka inh inconclusive, KAT2A inh inactive, Rango release inh inactive, Rango complex inh inactive and PLK1 PBD inh inconclusive.
Screening COc1ccc(S(=O)(=O)Nc2cccc(S(=O)(=O)N3CCCCC3)c2)cc1 returned VDR inhibitor inactive, PI5P4Ka inh inactive, KAT2A inh inactive, Rango release inh inactive, Rango complex inh inactive and PLK1 PBD inh inactive.
For S=c1[nH]nc(-c2ccccc2)n1/N=C/C=C/c1ccco1 the results were VDR inhibitor inactive, PI5P4Ka inh inactive, KAT2A inh inactive, Rango release inh inactive, Rango complex inh inactive and PLK1 PBD inh inactive.
`CS(=O)(=O)Cc1ccc(C(=O)NCC2(N3CCCCC3)CCCCC2)cc1` gave VDR inhibitor inactive, PI5P4Ka inh inactive, KAT2A inh inactive, Rango release inh inactive, Rango complex inh inactive and PLK1 PBD inh inactive.

Screens from PubChem.
